Only some compounds are listed: those with a hit (about 11% of all), similar ones and a draw of the others.
HPGD block: qHTS Assay for Inhibitors of HPGD (15-Hydroxyprostaglandin Dehydrogenase). 15-hydroxyprostaglandin dehydrogenase [NAD(+)] (Homo sapiens), P15428. purified HPGD, NADH fluorescence kinetic, PGE2 substrate. Potency, µM, without a hit: at the top dose activity change, negative = inhibition, hits mostly inhibitors. 150,000 compounds, 4.3% hits. AID 894, 2007; active = well fitted inhibition curve with a large enough effect, not every such curve was filed as active; inconclusive = small, poorly fitted or top-dose-only effect, or another doubt; inactive = no such curve, though single readings can be large or run the other way; note: potency is the fitted concentration of half-maximal effect
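20 nM HPGD preincubated 15 min at room temperature with compound in 50 mM Tris-HCl pH 8, 0.01% Tween 20. Started with 1 mM NAD+ and 30 uM prostaglandin E2; NADH fluorescence (360/450 nm) read 5 times over 30-s intervals, last minus first.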
ALDH1A1 block: qHTS Assay for Inhibitors of Aldehyde Dehydrogenase 1 (ALDH1A1). Aldehyde dehydrogenase 1A1 (Homo sapiens), P00352. Purified ALDH1A1, NADH fluorescence, propionaldehyde substrate. Potency, µM (titrated, usually from 75.3 µM), without a hit: top-dose activity, negative = inhibition, most hits filed as inhibitors. 220,000 compounds, 7.3% hits; active = well fitted inhibition curve with a large enough effect, not every such curve was filed as active; inconclusive = small, poorly fitted or top-dose-only effect, or another doubt; inactive = no such curve, though single readings can be large or run the other way;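 note: potency is the fitted concentration of half-maximal effect; plate controls were no enzyme wells and a reference inhibitor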
Target sequence (P00352 whole entry, looked up): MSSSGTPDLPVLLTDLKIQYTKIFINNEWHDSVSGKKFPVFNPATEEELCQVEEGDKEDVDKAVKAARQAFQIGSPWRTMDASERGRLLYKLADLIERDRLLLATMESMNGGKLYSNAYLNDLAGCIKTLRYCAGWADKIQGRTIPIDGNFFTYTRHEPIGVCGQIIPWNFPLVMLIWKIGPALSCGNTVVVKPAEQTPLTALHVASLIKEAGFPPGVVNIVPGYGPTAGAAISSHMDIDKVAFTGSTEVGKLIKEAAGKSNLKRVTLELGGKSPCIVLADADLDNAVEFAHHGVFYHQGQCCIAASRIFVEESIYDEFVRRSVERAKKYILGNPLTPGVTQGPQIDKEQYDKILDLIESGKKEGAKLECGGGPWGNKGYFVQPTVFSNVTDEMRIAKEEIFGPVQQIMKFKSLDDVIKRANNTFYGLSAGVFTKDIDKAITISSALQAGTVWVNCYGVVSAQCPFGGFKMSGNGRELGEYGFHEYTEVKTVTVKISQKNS
IMPase Li inh: qHTS Assay for Identifying the Cell-Membrane Permeable IMPase Inhibitors: Potentiation with Lithium; CHO-M1 cells, IP1 TR-FRET (IP-One), carbachol + lithium; Potency, µM (top dose mostly 59.4 µM), without a hit: at the top dose activity, negative = IMPase inhibition, most hits filed as inhibitors; 210,000 compounds, 0.35% hits; AID 1457, 2008;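 note: IP1 builds up when IMPase is blocked and the TR-FRET signal falls; potency is the fitted concentration of half-maximal effect; plate controls were basal vehicle for no effect and high inhibitor control for full effect; nearly all actives have a fitted effect of over 50% in size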
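CHO cells stably expressing M1 receptor (2000/well) were cultured 16–30 h, then exposed to compounds with a small lithium addition for 30 min at 37C. IP1 was measured by TR-FRET competition; AC50 from Hill fits.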
ALOX12 inhib: qHTS Assay for Inhibitors of 12-hLO (12-human lipoxygenase); Potency, µM (titrated, usually from 57.1 µM), for the others: at the top dose activity change, negative = inhibition, usual class: inhibitors; Polyunsaturated fatty acid lipoxygenase ALOX12 (Homo sapiens), P18054; 150,000 compounds, 0.12% hits; purified 12-hLO, xylenol orange hydroperoxide absorbance; note: potency is the fitted concentration of half-maximal effect; nearly all actives have a fitted effect of over 55% in size
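Purified human 12hLO (150 nM), preincubated 15 min with compound, then 40 uM arachidonic acid for 30 min, room temperature, Hepes pH 7.0 with 0.01% Triton X-100. Hydroperoxide detected by ferrous iron/xylenol orange; 573/405 nm absorbance ratio gives reaction progress.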
PNC assembly inh: High Content Assay for Compounds that inhibit the Assembly of the Perinucleolar Compartment | PC3M PTB-GFP, PNC prevalence imaging, 16 h; active compounds read low | activity change (PNC), negative = inhibition, % at 10 µM | 140,000 compounds, 3.1% hits | AID 2417, 2010;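 active = readout at or below -70, meaning at least 70% loss of cells showing the perinucleolar compartment, a nuclear body marking cancer cells; inconclusive = readout between -30 and a set limit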;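 note: plate controls were DMSO wells for no effect and camptothecin positive control wells for full effect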
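Read-out is percentage of cells bearing a perinucleolar compartment, from automated 20x imaging of fixed, Hoechst-stained PC3M PTB-GFP cells. Cells were seeded 4 h, then exposed 16 h to compound (23 nl of library stock) in duplicate plates.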
IMPase inh: qHTS Assay for Identifying the Cell-Membrane Permeable IMPase Inhibitors | Inositol monophosphatase 1 (Rattus norvegicus), P97697 | CHO-M1 cells, IP1 accumulation, HTRF TR-FRET ratio | inhibition (IP1 accumulation), % at 46.1 µM | 120,000 tested, under 10 active | AID 901, 2007; active = well fitted curve in the direction sought with a large enough effect in the signal ratio, not every such curve was filed as active; inconclusive = small, poorly fitted or top-dose-only effect, or a change in a side signal; inactive = no such curve, though single readings can be large or run the other way; the % refers to the signal ratio;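 note: cells stimulated with carbachol in lithium chloride buffer; plate controls were DMSO basal wells for no effect and reference inhibitor wells for full effect; higher means more IMPase inhibition seen as more IP1 and lower FRET ratio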
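In this qHTS, compounds (final up to 46 uM) act on CHO-M1 cells that are then activated through the M1 receptor with carbachol, in pH 7.4 buffer containing 50 mM LiCl, for 30 min. IP1 accumulation is quantified by the IP-One immunoassay.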
Active calls of the source: *; ? = inconclusive; . = not tested or not shown; [ ] = another dose, or the depositor's remark. Unless noted, calls come from the whole dose curve; as a rule, active = well fitted curve in the direction sought with a large enough effect; inconclusive = small, poorly fitted or top-dose-only effect, or another doubt; inactive = no such curve, though single readings can be large; an effect the other way counts as inactive or inconclusive. Unless noted, % is set by controls: 0 for no effect and ±100 for the full control effect.

SMILES	HPGD block	ALDH1A1 block	IMPase Li inh	ALOX12 inhib	PNC assembly inh	IMPase inh
COc1ccc(C2N(c3cc(Cl)ccc3OC)C(=O)C3CCCN32)cc1 (stereo not given)	-13%	10µM*	22%[38.3 µM]	-3%	2	-5
CC(=O)[C@H]([C@@H](c1ccccc1)N1CCOCC1)N1CCOCC1	.	.	.	1%[11.4 µM]	.	.
O=C(CCc1ccccc1)N1CCN(c2ccc([N+](=O)[O-])cc2)CC1	.	2.2µM*	17%	.	.	.
O=C(Nc1c(O)c2ccccc2oc1=O)c1ccccc1Cl	.	.	.	.	.	4
COc1ccc(NC(=O)N(C2CCCCC2)C(C)c2ccco2)c(OC)c1 (stereo not given)	-12%	2%	22%[38.3 µM]	-4%	-7	11
COCCNC(=O)c1ccc(N(C)S(=O)(=O)c2ccc(OC)c(OC)c2)cc1	6.3µM*	-13%	-1%	-1%	162	-8
COc1ccc(-c2c(C#N)c(SCC(=O)Nc3ccc(C)cc3)nc(C)c2C(=O)Nc2ccccc2)cc1	.	.	.	.	.	-7
COC(=O)c1sccc1NC(=O)CSc1ccccc1NS(=O)(=O)c1ccc(Cl)cc1	-16%	13µM*	8%[38.3 µM]	-9%	-26	0
CCN(CC)c1ccc2c(c1)OC(N)=C(C#N)C2c1cccnc1 (stereo not given)	-5%	1%	8%[38.3 µM]	6%	-99*	12
Cc1ccc(C)c(-n2c(N)c(C(N)=O)sc2=S)c1	?	-4%	5%[38.3 µM]	-5%	?	-3
CC(C)C(Nc1ccc(S(=O)(=O)N2CCOCC2)cc1[N+](=O)[O-])C(=O)O (stereo not given)	.	1.3µM*	-3%	.	.	.
COc1cc(N=C2C(=O)N3c4c(cccc42)C(C)=CC3(C)C)cc(OC)c1	-23%	0.79µM*	7%	1%	9	.
CC1(C)Cc2c(c(-c3ccccc3)[nH]c(=O)c2C#N)CS1	?	28µM*	5%[38.3 µM]	-4%	-8	4
O=c1cc(/N=C/c2coc3c(ccc4ccccc43)c2=O)[nH]c(=S)[nH]1	2.2µM*	?	2%	-3%	39	.
O=C(NC1CCCCC1)c1ccc(N2CCCC2=O)cc1	8.9µM*	4%	-18%[38.3 µM]	-3%	-28	19
Cc1cc(N2CCN(C)CC2)nc2ccc(NC(=S)N3CCN(c4ccccn4)CC3)cc12	.	13µM*	5%	.	.	.
CO[C@@H]1COC(=O)[C@@H](C)COC(=O)[C@@H](C)NC(=O)C/C=C\[C@@H]1C	.	11%[13.5 µM]	.	.	.	.
COc1ccc(-c2[nH]c(-c3ccc(OC)c(OC)c3)nc2SCC(=O)Nc2ccccc2)cc1	.	.	.	.	.	9
CCCCN(CCCC)S(=O)(=O)c1ccc(NC(=O)CN2CCOCC2)cc1	-17%	13µM*	23%[38.3 µM]	1%	-8	-7
Cc1cnc(CNc2ncncc2-c2ccccc2C)cn1	.	1%	1%	.	.	.
COc1ccccc1N1CCN(C(=O)C2c3ccccc3Oc3ccccc32)CC1	-19%	?	1%[38.3 µM]	-9%	?	10
CN1CCc2c(sc3nc(NN)n(Cc4ccccc4)c(=O)c23)C1	.	32µM*	.	.	.	.
Cc1cccc(-c2nc(CS(=O)CC(=O)N3CCc4ccccc4C3)c(C)o2)c1 (stereo not given)	?	?	1%[38.3 µM]	-3%	-106*	-2
O=C(O)CCCc1ccc2ccc3ccccc3c2c1	-11%	3%[13.5 µM]	0%	-1%[11.4 µM]	.	.
O=C(NC(NNc1ccc([N+](=O)[O-])cc1)(C(F)(F)F)C(F)(F)F)c1ccccc1Cl	14µM*	14µM*	35%[38.3 µM]	?	-2	10

Screens as filed in PubChem.
